In PubChem BioAssay AID434994 (NMMLSC, 2010):
The other results are listed elsewhere or left out. A number with no mark means an inactive call.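 The calls were made as follows: active = superoxide signal below 65% of the plate average of sample wells; inactive = the rest.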

Assay: retest of yeast aging ROS inhibitors – cherry picked compounds, confirmation (AID 434994);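 also: cells aged with compound for 7 days at 30 degrees C before staining; 100% equals mean DHE fluorescence of all compound wells on the plate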
Conditions: S. cerevisiae aging, superoxide DHE fluorescence; at 10 µM; active compounds read low

SMILES | superoxide response (% of plate) [%]
O=[N+]([O-])c1ccc2c(c1)Nc1nc3ccccc3nc1N2 | 82.5
Cc1ccc(-c2nc(CSCC(=O)NC3CCN(Cc4ccccc4)CC3)c(C)o2)cc1 | 101
CCN(CC)c1ccc(NC(=O)CN2CCN(c3ccccn3)CC2)cc1 | 101
O=C(O)c1ccc(F)c(S(=O)(=O)Nc2ccccc2)c1 | 101
CCn1c2ccccc2c2cc(NC(=O)CNC)ccc21 | 107
CC(C)(C)NC(=O)COc1ccc(CNc2ccc3[nH]c(=O)[nH]c3c2)cc1 | 96.2
O=C(O)C1CCCN1S(=O)(=O)c1ccc(Br)cc1 (configuration not stated) | 105
NC(=S)Nc1c(Cl)cccc1Cl | 109
Cc1cc(=O)n2[nH]c(-c3cccc(Cl)c3)cc2n1 | 98.1
CC(=O)c1ccc2c(c1)c1ccccc1n2CC(C)C | 107
CSc1sc(C(=O)NNC(=O)c2ccc(Cl)cc2)c2c1C=CCC2 | 104
COc1ccc(C)cc1S(=O)(=O)Nc1cccc(Cl)c1Cl | 96.3
O=C(Nc1ccc(Br)cn1)c1ccc([N+](=O)[O-])cc1Cl | 96.2
CCCC(C)C(=O)OCC(=O)Nc1c(Br)cc(C)cc1Br (configuration not stated) | 101
Cc1ccc(-c2nc(CS(=O)CC(=O)N3CCN(c4ncccn4)CC3)c(C)o2)cc1 (configuration not stated) | 92.5
CC(=O)NC1=NN(C(C)=O)C(C)(CCS(=O)(=O)c2ccc(Cl)c(Cl)c2)S1 (configuration not stated) | 101
CCn1c2ccccc2c2cc(CC(N)=O)ccc21 | 111
CC(=O)C[C@@H](O)CC(=O)[C@H]1OC(=O)CCCCCCc2ccccc21 | 103
Cc1ccc2cccc(S(=O)(=O)N3CCN(c4ccccc4F)CC3)c2n1 | 119
Cc1ccccc1NC(=O)NCC1CCN(Cc2cccc(Cl)c2)CC1 | 94.6
Cc1ccc(NC(=O)Cn2nc(C)c3ccccc3c2=O)c(C)c1 | 114
CN1CCN(c2cc3c(cc2F)c(=O)c(C(=O)O)cn3CCF)CC1 | 116
